Results taken from PubChem BioAssay (Tox21).
Inconclusive results are not listed. Unmarked numbers belong to inactive results. Calls of active or inactive are those of the source. The call rests on the fitted dose curve; in most records, active means well fitted inhibition curve with a large enough effect in the signal ratio in the repeat runs (not every such curve was filed as active); inconclusive means weak or mixed curves, or effect the other way; inactive means no such curve, though single readings can be large or run the other way; the % refers to the signal ratio.

molecular target: Vitamin D3 receptor (Homo sapiens) (UniProt P11473); assay: qHTS assay to identify small molecule antagonists of the vitamin D receptor (VDR) signaling pathway (AID 743223); conditions: VDR-UAS-bla HEK293T, beta-lactamase FRET ratio, 16 h; series mostly up to 61 µM
Sequence (P11473 whole entry, looked up): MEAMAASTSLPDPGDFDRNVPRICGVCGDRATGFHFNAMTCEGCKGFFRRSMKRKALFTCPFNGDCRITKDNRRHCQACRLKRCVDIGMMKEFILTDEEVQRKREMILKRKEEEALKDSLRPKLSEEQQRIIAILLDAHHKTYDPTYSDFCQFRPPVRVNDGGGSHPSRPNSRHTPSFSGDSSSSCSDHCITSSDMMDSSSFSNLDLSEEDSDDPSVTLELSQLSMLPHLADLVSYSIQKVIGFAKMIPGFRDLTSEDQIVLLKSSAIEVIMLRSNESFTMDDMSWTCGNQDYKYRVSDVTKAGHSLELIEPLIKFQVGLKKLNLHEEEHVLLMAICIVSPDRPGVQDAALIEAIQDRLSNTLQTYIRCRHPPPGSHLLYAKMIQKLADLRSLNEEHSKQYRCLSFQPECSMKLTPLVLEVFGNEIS
Source text: U.S. Tox21 Program National Center for Advancing Translational Sciences [NCATS] NIH Chemical Genomics Center [NCGC] U.S. Environmental Protection Agency [EPA] National Institutes of Environmental Health Sciences [NIEHS] National Toxicology Program [NTP] U.S. Food and Drug Administration [FDA] Tox21 Assay Overview: The vitamin D receptor (VDR), a member of nuclear hormone receptor superfamily, plays a critical role in calcium homeostasis and bone metabolism. It is also involved in cell differentiation and growth, and thrombogenicity.
Tox21 Assay Protocol Summary: VDR-bla cells were dispensed at 2,000 cells/5 uL of assay medium per well into black wall/clear-bottom 1536-well plates using a Multidrop Combi (Thermo Fisher Scientific, Waltham, MA) dispenser. After the assay plates were incubated at a 37C and 5% CO2 for 4 h, 23 nL of compounds dissolved in DMSO, positive controls or DMSO only was transferred to the assay plate by a Pintool station (Kalypsys, San Diego, CA), followed by addition of 1 uL of 1alpha, 25-Dihydroxy Vitamin D3 (3 nM, final concentration in the wells) using a Bioraptr Flying Reagent Dispenser (FRD) workstation (Beckman Coulter, Indianapolis, IN). The plates were incubated at 37C and 5% CO2 for 16 h, and then 1 uL of LiveBLAzerTM B/G FRET substrate was added using a Bioraptr FRD. The plates were incubated at room temperature for 2 h and fluorescence intensity was measured by an Envision plate reader (PerkinElmer, Shelton, CT).
On the % scale 0 is the no-effect control and ±100 the full control effect.

SMILES	outcome	activity change, negative = inhibition
CCCCc1ncc(/C=C(\Cc2cccs2)C(=O)O)n1Cc1ccc(C(=O)O)cc1	inactive	
CCOC(=O)COC(=O)c1cc(Oc2ccc(C(F)(F)F)cc2Cl)ccc1[N+](=O)[O-]	inactive	
CCCCCCCCCc1ccc(OCCOCCO)cc1	inactive	
C=CCOc1ccccc1OCC(O)CNC(C)C (stereo not given)	inactive	
Nc1cccc(S(=O)(=O)c2cccc(N)c2)c1	inactive	
O=C(O)CC(=O)C(=O)O	inactive	
NCC(=O)CCC(=O)O	inactive	
O=C(NCC1CN(c2ccc(N3CCOCC3=O)cc2)C(=O)O1)c1ccc(Cl)s1 (stereo not given)	inactive	
NCC(=O)O	inactive	
O=C(NCCO[N+](=O)[O-])c1cccnc1	inactive	
c1cc(CCCc2ccncc2)ccn1	inactive	
CN(C)CCOC(c1ccccc1)c1ccc(Br)cc1 (stereo not given)	inactive	
CCCCC(CC)COC(=O)CCCCCCCCC(=O)OCC(CC)CCCC (stereo not given)	inactive	
O=[N+]([O-])c1ccc2[nH]ncc2c1	inactive	
O=[N+]([O-])c1cccc(S(=O)(=O)O)c1	inactive	
CCCCC(=O)OCC(=O)[C@H]1[C@H](C)C[C@H]2[C@@H]3C[C@H](F)C4=CC(=O)C=C[C@]4(C)[C@@]3(F)[C@@H](O)C[C@@]21C	inactive	
O=CC1CC=CCC1 (stereo not given)	inactive	
CCCCCCCC#N	inactive	
Cc1cccc(Nc2ccccc2)c1	inactive	
C[N+]1(C)CCC(OC(=O)C(O)(c2ccccc2)C2CCCC2)C1 (stereo not given)	inactive	

SMILES	outcome	activity change, negative = inhibition
CN(C)CCN(Cc1ccccc1)c1ccccn1	inactive	
C=CCOC(=O)CCC1CCCCC1	inactive	
COc1ccc(C(=O)N2CCN(CC(=O)N3CCOCC3)CC2)cc1	inactive	
c1ccc(-c2ccccn2)nc1	inactive	
COc1cccc(N(C)C(=S)Oc2ccc3c(c2)CCCC3)n1	inactive	
CN(C)CCN(Cc1ccc(Cl)cc1)c1ccccn1	inactive	
Nc1cc(C(=O)O)c(O)c(S(=O)(=O)O)c1	inactive	
CN1C[C@H]2c3ccccc3Oc3ccc(Cl)cc3[C@@H]2C1	inactive	
CNC(=O)CN(CCN(CCN(CC(=O)[O-])CC(=O)NC)CC(=O)[O-])CC(=O)[O-].O.[Gd+3]	inactive	
CCC(C)(C)CC	inactive	
CC(C)=CCC/C(C)=C/CC/C(C)=C/CO	inactive	
Cc1ncc(CO)c(C=O)c1O	inactive	
CC1(c2ccccc2)OC(C(=O)O)=CC1=O (stereo not given)	inactive	
COC(C)(C)CCO	inactive	
COc1ccc(C(=O)c2ccc(OC)cc2O)c(O)c1	inactive	
COc1cc(Cl)c(OC)cc1N	inactive	
CC(CC=O)c1ccccc1 (stereo not given)	inactive	
CN1CCN(C(c2ccccc2)c2ccccc2)CC1	inactive	
C/C(=C(\CCOP(=O)(O)O)SC(=O)c1ccccc1)N(C=O)Cc1cnc(C)nc1N		2.53% [at 6.95 µM]
C=CC(=O)OCCOc1ccccc1	inactive	
